Bioassay records from PubChem.
KB-V1 cytotox – KB-V1 MDR subline cytotoxicity. KB-V1 MDR cells viability, CellTiter-Glo, 72 h. Potency, µM (top dose mostly 46.1 µM), most hits filed as cytotoxic. 400,000 tested, 3.4% active. AID 1347076; further: potency means the concentration at half of the fitted maximal effect; nearly all actives have a fitted effect of over 60% in size
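Cytotoxicity toward P-gp-expressing KB-V1 cells was determined as loss of CellTiter-Glo luminescence after 72 h at 37 degrees C. Compounds were tested in quantitative HTS format across a concentration range, with curves fitted to normalized data.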
IL-1B inflam inh – blocks inflammasome-driven IL-1 beta release; 360,000 tested, 4.7% active; activity change, % at 57.5 µM; AID 743279; THP-1 LPS/ATP IL-1B secretion, AlphaLISA, 16 h; active compounds read low; in the data active means activity change below about -50%; inconclusive means mostly about -30% to -49%
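Secreted IL-1B measured by AlphaLISA bead assay after 16 h compound exposure of THP-1 cells; compounds (final up to 57.5 uM) added 1 h before LPS (250 ng/mL) and ATP (1.25 mM) stimulation; lower signal means less secretion.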
KB-3-1 cytotox – kills parental KB-3-1 adenocarcinoma cells. Potency, µM (top dose mostly 46.1 µM), hits mostly cytotoxic. 400,000 tested, 1.4% active. KB-3-1 viability, CellTiter-Glo ATP luminescence, 72 h; further: potency means the concentration at half of the fitted maximal effect; nearly all actives have a fitted effect of over 60% in size
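Screening of KB-3-1 cells (DMEM, 10% FBS, phenol-red free) ran from lowest to highest compound concentration; after 72 h at 37 °C viability was read luminescently and curves fitted.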
HT1080NT lethal – kills 2HG-producing HT-1080-NT fibrosarcoma cells; HT-1080-NT fibrosarcoma viability, CellTiter-Glo ATP luminescence, 48 h; Potency, µM (top dose mostly 46.1 µM), for the others: at the highest dose activity, negative = less viability, actives largely listed as cytotoxic; 360,000 tested, 1.6% active;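 further: NT is the 2HG producing partner of a matched IDH1 knockdown line; potency means the concentration at half of the fitted maximal effect; 0% = DMSO-treated cells and -100% = media-only wells without cells; nearly all actives have a fitted effect of over 55% in size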
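Compounds were tested in concentration-response format on HT-1080-NT cells for 48 hours at 37 degrees C. Cell viability came from CellTiter-Glo luminescence; curves were classified by r2, response magnitude and activity.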
HT1080 IDH1KD tx – HT-1080 IDH1 knockdown cell toxicity (counter line); HT-1080 IDH1 knockdown viability, ATP luminescence, 48 h; Potency, µM (titrated, usually from 46.1 µM), for the others: at the highest dose activity, negative = toxicity, actives largely listed as cytotoxic; 360,000 tested, 2% active; AID 686971;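 further: potency means the concentration at half of the fitted maximal effect; 0% = DMSO wells and -100% = cell-free medium wells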
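% activity derives from luminescence (CellTiter-Glo), normalised to DMSO and no-cell wells. HT-1080-IDH1KD cells, 750/well, had 48 h compound exposure at 37 °C.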
* marks the source's active call; other numbers are inactive results; i = inactive; ? = inconclusive; nt = not tested or not shown; [ ] = another dose, or the depositor's remark. In the library only some 8.8% were active in any assay of this set; here they are far more common. Unless noted, the call rests on the fitted dose curve; in most records, active means well fitted curve in the direction sought with a large enough effect; inconclusive means small, poorly fitted or top-dose-only effect, or another doubt; inactive means no such curve, though single readings can be large; an effect the other way counts as inactive or inconclusive. Unless noted, on the % scale 0 is the no-effect control and ±100 the full control effect.

SMILES | KB-V1 cytotox | IL-1B inflam inh | KB-3-1 cytotox | HT1080NT lethal | HT1080 IDH1KD tx
COc1ccccc1N(Cc1ccccc1)S(=O)(=O)c1cccc(C(=O)Nc2ccc(C(C)=O)cc2)c1 | i | 42 | i | -11% | -10%
C=CCn1c(SCc2cc(C(C)=O)ccc2OCC)nc2ccccc2c1=O | 2.3µM* | 51 | 1.2µM* | ? | 2.3µM*
CC(C)(C)c1nc2ccccc2c2nnc(SCC(=O)Nc3nc4ccccc4s3)n12 | ? | 14 | i | ? | ?
CCOc1ccc(C2=CS/C(=C(\C#N)c3nnc4n3CCCCC4)N2CC)cc1 | 21µM* | -4 | i | -26% | ?
CC#CC[N+](C)(C)CCCCCCCC | i | -2 | 18µM* | -2% | -10%
Cc1ccc(-c2nc(C(=O)NCCCN3CCOCC3)cc3c2[nH]c2ccccc23)cc1 | ? | -52* | i | -9% | -14%
COc1cc(C(=O)/C=C/c2cccnc2)c([N+](=O)[O-])cc1OC | i | -100* | ? | ? | ?
CC1CCN(C(=O)CSc2nnc(-c3cccnc3)n2C2CCCCC2)CC1 | i | 0 | i | 15% | 5%
COc1ccc(-c2cn(-c3ccc(C)cc3)c(S(=O)(=O)CC(=O)Nc3ccc(F)cc3)n2)cc1 | i | nt | i | nt | nt
CC(C)Cn1c(/C=C/c2ccccc2)nc2ccccc21 | i | -66* | i | ? | -23%
CC(=O)Nc1ccc(/C=C/c2nc3ccccc3s2)cc1 | i | nt | i | nt | nt
Cc1ccc(C(=O)Nc2ccc(NC(=O)c3ccco3)c(C)c2)cc1 | ? | -59* | i | 8% | -2%
Cc1cc(NC(=O)CSc2nc(C(C)(C)C)nc3ccccc23)no1 | ? | 0 | i | 0% | 1%
CCOc1ccccc1NC(=O)c1ccc(S(=O)(=O)N(C)c2ccccc2)cc1 | ? | 0 | i | 6% | 0%
CCCCCCCC(=O)OCC(=O)[C@@]1(O)CC[C@H]2[C@@H]3CCC4=CC(=O)CC[C@]4(C)[C@H]3[C@@H](O)C[C@@]21C | i | -53* | i | -17% | 5%
CN(C)S(=O)(=O)c1cccc(NC(=O)CSc2cccc3cccnc23)c1 | ? | -105* | ? | 18µM* | ?
Cc1[nH]n(-c2ccccc2)c(=O)c1/C=N/NC(=O)c1cccc(F)c1 | ? | 73 | ? | 10µM* | 7.3µM*
Cc1ccc(C(C)C)c(OCCCNCc2cccnc2)c1 | i | -6 | ? | 5% | -3%
COc1cccc(CNC(=O)Cn2c(=O)cc(C(F)(F)F)c3c(C)nn(C)c32)c1OC | i | nt | i | nt | nt
Cc1sc(-c2cc3ccccc3oc2=O)nc1-c1ccc(Cl)cc1 | i | nt | i | nt | nt
CCCCOc1ccc(C(=O)CCN2CCCCC2)cc1 | i | -20 | i | ? | 18µM*
COc1cccc(-c2nc(SCC(=O)NCC3CCCO3)c(-c3ccc(Cl)cc3)[nH]2)c1 (stereo not drawn) | ? | nt | i | nt | nt
O=c1cc(-c2ccc(F)cc2)nc(SCc2nc(-c3ccccc3Cl)no2)[nH]1 | i | nt | i | nt | nt
COc1ccc(-c2nc3ccccc3nc2-c2ccccc2)cc1OC | i | -62* | i | -7% | -5%
C=CCN(Cc1nc(-c2ccc(OC)cc2)no1)C(=O)c1ccc2c(c1)OCO2 | 21µM* | 14 | i | -6% | -3%
SMILES | KB-V1 cytotox | IL-1B inflam inh | KB-3-1 cytotox | HT1080NT lethal | HT1080 IDH1KD tx
CNc1nc(NCc2ccco2)c2ccccc2n1 | i | nt | ? | nt | nt
Cc1cc(C)c(S(=O)(=O)Nc2ccc3c4c(cccc24)CC3)c(C)c1 | 1.3µM* | 10 | 0.73µM* | ? | 1µM*
Cc1nn(-c2ccccc2)c(N)c1Sc1cccc([N+](=O)[O-])c1 | ? | -11 | i | ? | -16%
CCN(c1ccccc1)S(=O)(=O)c1ccc(Cl)c(NC(=O)CN2CCN(C)CC2)c1 | i | 1 | i | 1%[9.24 µM] | 7%
Cc1ccc(NC(=O)c2cc(C(=O)c3cc(Cl)ccc3O)cn(-c3ccc(C)cc3)c2=O)cc1 | 18µM* | 0 | ? | -1% | -7%
O=C(CN(C1CCCCC1)C1CCCCC1)N1CCc2ccccc2C1 | i | -99* | i | ? | ?
Cc1nc(C(=O)Nc2ccccc2Cl)cc2c1[nH]c1ccccc12 | 2.9µM* | -2 | 7.3µM* | -19% | -18%
